system: VDR:RXRa (NR concentration 270 nM, RXRa partner concentration 90 nM); test: PBM binding z-score (relative to random genomic background probes); higher = stronger binding; sequences stand for … in GC…GCGATTGACAGCGTAGAATGAAGG
Procedure: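 Protein-binding microarray (Agilent 4x180K custom design, double-stranded 60-nt probes: 5' GC cap, 34-nt variable region, 24-nt constant primer region; full probe sequence given). Purified or IVT nuclear receptor:RXRα heterodimers (3:1 NR:RXRα, mostly 270:90 nM) or homodimers were incubated for 1 h in PBS with 2% milk and no ligand, then detected with Alexa488 antibodies. Fluorescence from o1-orientation probes (~5 replicates averaged) was converted to z-scores against 500 random hg19 background probes. Variable regions are seed direct-repeat (DR0–DR5) sites, all their single-nucleotide variants and half-site ablations.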

Going from ATATGAAGGTTAAGGGTCATTCAGGTTGGTTCGC to ATCTCTAGGTAACCAAGTGCAGTGAATGCCGAAC, the PBM binding z-score falls from 6.02 to 1.3.

Compared with ACTTACGGGTCAACTAGGTTATAGCACGCGTATA, ATATGTAGGTTAGCTGGGGTCATTCGGACTAGGC is higher in PBM binding z-score: 5.88 for the first, 6.4 for the second.

Going from ACAGACAGGTGATGAAGGTATCTCAGGCTATCAT to CTCGAAAGGTCGGTTGAGGTGAGCATACGGATAA, the PBM binding z-score rises from -0.0743 to 2.26.

Going from TTACCAAGGTGACAGGTCGTTGATGCACGCCTTG to TGAATGAGGTTGTAAGATCAGGGAACGTTGCAAA, the PBM binding z-score falls from 0.821 to -0.0386.

First: CCTTCTGGGCCAAAGGTCATTGATTCCAATGCTC
Second: CGTCCAAGGTCAAAGGTCAGTGCAGAGATGACGG
The PBM binding z-score of the first is lower: 4.59 for the first, 6.57 for the second.

Going from ATCTCTAGGTAAAGTTGAGTGAAAGATCGATAGA to AGAATGAGGGTACCAAAGATCAGGGAAACGCTTG, the PBM binding z-score falls from 0.152 to 0.0257.

First: TGAATGAGGTTATAAGATCCGGGAACGTTGCAAA
Second: CAAACTAGGTCAGGAGGTCAAAGTCCGCTTCCCG
The PBM binding z-score of the first is lower: 0.946 for the first, 5.18 for the second.

First: TAGCCTAGGTCATGGGCCACTATACCACGCGAAC
Second: TCTTGTAGATCAGCAGGAGGTTAAGAAAGATCGA
The PBM binding z-score of the first is higher: 2.22 for the first, 0.561 for the second.

Compared with AGAATGCGGTTAAGATCAGGGAAACAGAATACAT, AGTCAAAGTTAATCTAGGTAACGTAAGATATGCT is higher in PBM binding z-score: -0.269 for the first, -0.0868 for the second.

First: GCATATAGGAAATACAAGGTGAAAGTCCGATTGT
Second: ATCGCAAGGTCGAGGTGAGTATAGAGAAAGGGAA
The PBM binding z-score of the first is lower: -0.189 for the first, 1.43 for the second.

First: ACTATTATTTGAGACGAGGGCAACCGATAGGTTG
Second: GGAACGATGGCAAAGTTGATAGCATCTGTCGACG
The PBM binding z-score of the first is higher: 1.1 for the first, -0.351 for the second.

Going from TCGAGGAGGTTAGGGGCATTCAGAATGGCGTCGA to CCTACTGTGCCAAAAAGGTCATTGATGCCGATAA, the PBM binding z-score rises from 1.03 to 4.92.

Compared with ATCGAAAGGTCGAAGGTGAGGATACCCACCCGAA, AACTCTAGGTAACAAGTTCAGTGAAAGAGAGGAC is lower in PBM binding z-score: 2.71 for the first, 1.61 for the second.

Compared with CTCGAAAGGTCGTGTTCAGGTGAGTATACCAAAC, CTCGAAAGGTCGTGCTCATGTGAGTATACCAAAC is higher in PBM binding z-score: 3.35 for the first, 3.36 for the second.

First: ATATGTAGCTTACATCCGGGTCATTCAGGCTATG
Second: CGAACTAGGCCAAGGACAGTGAATCTCCGCACGC
The PBM binding z-score of the first is higher: 2.82 for the first, -0.579 for the second.

First: TCTTGCAGATCAATAGAGGTTAAGAAAGTGCGCT
Second: CCTACTGGGCCAAAAAGGTTATTGATGCCGATAA
The PBM binding z-score of the first is higher: 1.79 for the first, 1.6 for the second.

Going from AGAACGAGGGCACGCTGTGTTGATAGCAGAGTAG to CCTACTGGGCCCAAGGTCATTGATTCCAATGCTC, the PBM binding z-score rises from 0.783 to 3.

Compared with GCTTATAGATCAAGGTTAAGAAAGACTAAGCTAA, ATCGAAAGGTCGACGATGTGAGTATACACCGTTT is higher in PBM binding z-score: 0.244 for the first, 2.51 for the second.

Compared with AGAATGAGGTTACCAAAGATCAAGGAAACGCTTG, AGAATGAGGTTATTAAGATCAGGGAATTGCGGTC is higher in PBM binding z-score: 1.81 for the first, 2.62 for the second.

Compared with TTGCCAAGGTGAGCTGAGGTCGTTGATCCAACTC, CAAACTAGGTCACCGGAAGGTCACAGTCCGCATG is higher in PBM binding z-score: 3.93 for the first, 5.64 for the second.
